Source: PubChem
These entries were drawn from the full list.
aSyn 5UTR act: Activators via SNCA 5'UTR binding, MLPCN; alpha-synuclein 5'UTR reporter, activators screen; activity score, % (tested at 7.5 µM), hits read low; 300,000 tested, 7.1% active; in the data active = activity score below about -60%
An asterisk follows results filed as active.

SMILES | aSyn 5UTR act
O=C(CCCC(=O)c1ccc(O)cc1)c1ccc(O)cc1 | -70.8*
COCC(=O)Nc1ccc(C(C)C)cc1 | -69.0*
Cc1ccc(SCCSc2nc(C)cc(=O)[nH]2)cc1 | -133.0*
Cc1cc(N/N=C/c2ccncc2)nc2ccccc12 | -137.0*
Cn1cccc1/C=C1\SC(=O)N(c2ccc(O)cc2)C1=O | -143.8*
Cc1cccc(NC(=O)c2ccc3c(c2)OCCO3)n1 | -83.9*
CC(C)(C)OC(=O)N/N=C/c1cccc([N+](=O)[O-])c1 | -128.9*
O=C(NNC(=S)Nc1ccccc1Cl)c1ccccc1Br | -94.1*
Cc1ccc(Nc2nc3nonc3[nH]c2=O)cc1Cl | -72.1*
CN(C)C(=O)COc1ccc2cc(-c3ccccc3)c(=O)oc2c1 | -91.1*
COc1ccc(NC(=O)NCCC2=CCCCC2)cc1 | -130.5*
CCOC(=O)c1c(C)oc2c(F)c(F)c(F)c(F)c2c1=O | -85.3*
CNC(=O)c1ccc(-c2nc(-c3ccccc3)cs2)cc1 | -116.5*
O=C1c2ccccc2S(=O)(=O)N1Cc1nc2ccccc2s1 | 111.7
Clc1ccccc1CSc1ncn(-c2ccccc2)n1 | -185.3*
Cn1nc(-c2ccc(N3CCCCC3)c(NC(=O)c3ccco3)c2)c2ccccc2c1=O | 67.2
Cc1ccc(CN=c2c([N+](=O)[O-])nn(-c3ccc(Cl)cc3)n2O)cc1 | -68.9*
O=C(Nc1ccc(Cl)cc1)Nc1cccnc1 | -66.2*
Cn1c(/C=C/c2ccc(Cl)cc2)c([N+](=O)[O-])c(=O)n(C)c1=O | -147.3*
C(=N\Nc1nc2ccccc2[nH]1)/c1ccc2ncccc2c1 | 94.6
COc1cc2nc(N3CCN(c4cc(C)ccc4C)CC3)nc(N)c2cc1OC | 94.5
Cc1ccc(NC(=O)CSc2ccc(C(N)=O)cc2[N+](=O)[O-])cc1 | -66.8*
COC(=O)c1sc(NC(=S)NC(=O)c2ccccc2Cl)nc1C | -145.9*
O=C(COc1ccc(Cl)cc1Cl)Nc1cccc(-c2ccc(N3CCOCC3)nn2)c1 | -71.8*
COc1ccc(/C=C/c2nnc(NC(=O)C(C)(C)C)s2)cc1 | -96.0*
SMILES | aSyn 5UTR act
C/C(=N/Nc1ccc([N+](=O)[O-])cc1)c1ccc(C)cc1C | -89.1*
CC(=O)Nc1ccc2nc(NC(=O)c3cccnc3)sc2c1 | -91.6*
Cc1ccc2c(c1)N=C(c1ccccc1)CC(C(Cl)Cl)=N2 | -74.2*
O=C(Nc1ccc(Cl)cc1)c1ccc2c(=O)n3c(nc2c1)CCCCC3 | -119.9*
Cc1ccc(CN=C(N)Nc2nc(C)cc(C)n2)cc1 | 117.0
COc1cccc(/C=N/Nc2cc(-n3nc(C)cc3-c3ccccc3)ncn2)c1O | 110.2
COc1ccc(N2Cc3ccccc3/C2=N\C(=O)Nc2ccccc2)cc1 | -64.4*
COc1ccc(/C(N)=N/OC(=O)/C=C/c2ccccc2)cc1 | -88.5*
Cn1cc(Cl)c(C(=O)N/N=C/c2ccc3c4c(cccc24)CC3)n1 | -126.4*
CN(C)c1ccc2c(c1)OC(N)=C(C#N)C2c1cccc(F)c1 (stereo unspecified) | 68.0
C/C(NC(=O)c1cccs1)=C1\C(=O)C[C@@H]2[C@H]1C2(C)C | -117.6*
COc1ccc(-c2csc(Nc3ncccc3C)n2)cc1 | -117.5*
O=C(/C=C\c1ccccc1[N+](=O)[O-])Nc1ccccc1 | -194.0*
CC1CCCN(c2ccc([N+](=O)[O-])cc2C(=O)c2ccccc2)C1 (stereo unspecified) | 84.1
Cc1cc(/C=N/NC(=O)c2ccccc2F)c(C)n1-c1ccccc1 | -132.9*
O=C(Nc1nc(-c2cccs2)cs1)c1ccc(Cl)s1 | -146.5*
CCCOc1ccc(/C=N/Nc2ccccc2[N+](=O)[O-])c(O)c1 | 62.0
Cn1c(-c2cc3ccccc3oc2=O)nc2ccccc21 | -97.3*
O=C(Nc1ccc(-c2cn3c(n2)SCC3)cc1)c1ccc2c(c1)OCO2 | -86.5*
CN1c2ccccc2C(O)=C(C(=O)Nc2ccccc2)S1(=O)=O | -83.7*
CN(C(=O)c1cccc(N2C(=O)C3C4C=CC(C4)C3C2=O)c1)C1CCCCC1 (stereo unspecified) | -102.5*
CC(C)(C)C(=O)NC(=S)Nc1sc2c(c1C(N)=O)CCC2 | -87.8*
CCOc1cccc2cc(-c3csc(NC(=O)CCC(=O)NCCCN4CCC(C)CC4)n3)c(=O)oc12 | -76.2*
CC#CC(=O)N1CCC(n2nccc2NC(=O)c2ccc3c(c2)OCO3)CC1 | -83.0*
O=C(Nc1ccc(Cl)cc1)c1ccc2ncsc2c1 | -227.5*
SMILES | aSyn 5UTR act
COc1ccc(O)c(-c2cc(-c3ccc(F)cc3)n[nH]2)c1 | -121.1*
O=Cc1cc2ccccc2nc1SCc1ccc(Cl)c(Cl)c1 | 109.1
CC(C)(C)c1ccc(OCc2ccc(C(=O)N/N=C/c3ccc([N+](=O)[O-])cc3)o2)cc1 | -137.7*
Cc1nc2ccc(NC(=O)Cc3c(F)cccc3Cl)cc2s1 | -125.7*
COc1cccc(CN(C)C(=O)c2ccc(COc3ccc(Cl)cc3)cc2)c1OC | -101.2*
CC1CCc2c(nc3ncnn3c2NCCc2ccccc2F)C1 (stereo unspecified) | -69.5*
O=C(COC(=O)/C=C/c1ccccc1[N+](=O)[O-])NC1CCS(=O)(=O)C1 (stereo unspecified) | -108.2*
Cc1ccc2nc(NC(=O)c3ccc(Br)o3)sc2c1 | -82.2*
Cc1ccc(CSc2ncnc3c2cnn3-c2ccccc2)cc1 | -136.7*
O=c1c2ccccc2nc(COc2ccccc2)n1/N=C/c1ccco1 | -85.5*
C(/C=C/c1ccco1)=N/N1CCN(c2ccccc2)CC1 | -189.0*
CN(C)S(=O)(=O)c1ccc(C(=O)Nc2ccccn2)cc1 | -69.8*
COc1cccc(NC(=O)c2csc3c2CCCC3)c1 | -133.8*
COc1ccc2c(c1)oc(=O)c1cc(OC)ccc12 | -181.9*
CC(C)(C)C1CCC(C(=O)Nc2nccs2)CC1 (stereo unspecified) | -101.5*
O=[N+]([O-])c1cccc(N/N=C/c2cccc3ccccc23)c1 | -91.2*
COc1cccc(/C=N/n2cnc3cc(C)c(C)cc32)c1OC | -97.3*
Cc1ccc(C(C)C)c(OCc2ccc(C(=O)N/N=C/c3cccc(O)c3O)cc2)c1 | 108.5
CCC(=O)Nc1nnc(/C=C/c2ccccc2)s1 | -137.7*
COc1cc(CNc2ccc(C)c(C)c2)cc(OC)c1OC | -166.0*
CC(C)(C)c1ccc(-c2noc(CCC(N)=O)n2)cc1 | 90.8
Cc1nc(-c2ccc(C(=O)Nc3cccc(Br)c3)cc2)cs1 | -142.8*
Cc1nc(SC(C)C(=O)NCC2CCCO2)c2cc(-c3ccccc3)sc2n1 (stereo unspecified) | -107.4*
Cc1cc(/C=N\NC(=O)c2cccs2)c(C)n1-c1ccc2ncccc2c1 | -144.8*
Cc1nn(-c2ccc3ccccc3c2)c(=O)c2ccccc12 | -183.0*
SMILES | aSyn 5UTR act
N/C(=N\OC(=O)c1ccc(Cl)cc1Cl)c1ccccn1 | 88.8
CSc1nsc(N/N=C/c2ccc3c(c2)OCO3)c1C#N | -230.7*
COc1ccc(C(=O)/C=C/Nc2ccc(C)cn2)cc1OC | -139.9*
CCN(CC)C(=O)CSC(=Nc1ccccc1F)NC#N | -108.7*
COc1ccc(C(=O)C(OC(=O)c2ccccc2Cl)c2ccccc2)cc1 (stereo unspecified) | -104.0*
O=C(N1CCOCC1)N1CCN(c2nc(-c3ccccc3)cs2)CC1 | -77.4*
O=[N+]([O-])c1ccc(/C=C/c2nc3ccc([N+](=O)[O-])cc3[nH]2)cc1 | -165.0*
O=C(Nc1nc(-c2ccccc2)ns1)c1cccs1 | -272.2*
CCc1c(C)c(C#N)c2nc3ccccc3n2c1Cl | 105.3
CC1(C)Cc2nc3sc4c(SCC(=O)NCc5ccccc5)ncnc4c3cc2CO1 | 64.0
O=C(Nc1ccccc1Cl)c1ccn[nH]1 | -89.6*
